PPARg SRC2 recr: promotes SRC-2 coactivator recruitment by human PPARgamma; activation, % at 8 µM; AID 1032; 0.34% of 200,000 active; PPARgamma LBD-SRC-2 recruitment, biochemical; in the data active = activation above about 22%;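 note: 0% = vehicle and 100% = reference agonist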
PPARg SRC-3 ag: PPARgamma-driven SRC-3 recruitment agonism | biochemical PPARgamma/SRC-3 coactivator recruitment assay | activation, % at 8 µM | 0.26% of 200,000 active; in the data active = activation above about 23%;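 note: 0% = DMSO and 100% = reference agonist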
SRC3 TRFRET art: flags TR-FRET format artefacts in PPARgamma SRC-3 recruitment agonist screen; TR-FRET artefact counter-screen, PPARgamma/SRC-3 format; hits give high values; TR-FRET ratio at 8 µM; 0.39% of 99,000 active; AID 1048
PPARg SRC-1 ag: agonists of human PPARgamma SRC-1 coactivator recruitment | P37231 | PPARgamma-SRC-1 coactivator recruitment biochemical assay | activation, % at 8 µM | 0.41% of 200,000 active | AID 631; in the data active = activation above about 19%;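 note: 0% = DMSO and 100% = reference agonist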
SRC2 TRFRET art: flags TR-FRET format artefacts in PPARgamma SRC-2 recruitment agonist screen. TR-FRET artefact counter-screen; hits give high values. TR-FRET ratio at 8 µM. 0.4% of 200,000 active
SRC1 TRFRET art: TR-FRET artefact, counter-screen to PPARgamma/SRC-1 agonist assay | TR-FRET ratio at 8 µM | 0.34% of 99,000 active | TR-FRET detection artefact counter-screen, emission ratio; hits give high values; in the data active = TR-FRET ratio above about 2300
PPARg SRC2 ag: human PPARgamma SRC-2 recruitment agonism, confirmation | shares compounds with PPARg SRC-3 ag | biochemical SRC-2 recruitment by PPARgamma | activation, % at 8 µM | 52% of 790 active | AID 1297; in the data active = activation above about 22%;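 note: 0% = vehicle alone and 100% = reference agonist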
PPARg SRC1 ag: human PPARgamma SRC-1 recruitment agonism, confirmation. shares compounds with PPARg SRC-3 ag. PPARgamma–SRC-1 coactivator recruitment biochemical assay. activation, % at 8 µM. 43% of 790 active; in the data active = activation above about 20%;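 note: 0% = vehicle wells and 100% = reference agonist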
PPARg SRC3 conf: confirmation of agonists of SRC-3 recruitment by human PPARgamma. activation, % at 8 µM. shares compounds with PPARg SRC-3 ag. biochemical PPARgamma-SRC-3 coactivator recruitment, agonist mode. 29% of 790 active; in the data active = activation above about 24%;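 note: 0% = vehicle wells and 100% = reference agonist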
Target sequence (P37231 whole entry, looked up): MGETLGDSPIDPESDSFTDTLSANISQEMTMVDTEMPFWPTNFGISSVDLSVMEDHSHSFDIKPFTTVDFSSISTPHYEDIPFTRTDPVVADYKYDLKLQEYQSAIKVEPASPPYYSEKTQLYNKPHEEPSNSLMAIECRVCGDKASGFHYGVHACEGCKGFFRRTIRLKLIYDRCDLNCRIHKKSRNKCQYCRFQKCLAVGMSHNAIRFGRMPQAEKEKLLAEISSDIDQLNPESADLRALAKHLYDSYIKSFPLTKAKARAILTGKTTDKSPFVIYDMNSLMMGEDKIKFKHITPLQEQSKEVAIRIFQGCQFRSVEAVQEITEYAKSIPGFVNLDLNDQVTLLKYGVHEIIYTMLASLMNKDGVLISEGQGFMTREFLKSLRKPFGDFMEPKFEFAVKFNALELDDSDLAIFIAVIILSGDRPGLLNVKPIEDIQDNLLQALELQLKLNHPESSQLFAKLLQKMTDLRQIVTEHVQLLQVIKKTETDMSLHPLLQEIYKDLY
Target sequence (Q9Y6Q9 whole entry, looked up): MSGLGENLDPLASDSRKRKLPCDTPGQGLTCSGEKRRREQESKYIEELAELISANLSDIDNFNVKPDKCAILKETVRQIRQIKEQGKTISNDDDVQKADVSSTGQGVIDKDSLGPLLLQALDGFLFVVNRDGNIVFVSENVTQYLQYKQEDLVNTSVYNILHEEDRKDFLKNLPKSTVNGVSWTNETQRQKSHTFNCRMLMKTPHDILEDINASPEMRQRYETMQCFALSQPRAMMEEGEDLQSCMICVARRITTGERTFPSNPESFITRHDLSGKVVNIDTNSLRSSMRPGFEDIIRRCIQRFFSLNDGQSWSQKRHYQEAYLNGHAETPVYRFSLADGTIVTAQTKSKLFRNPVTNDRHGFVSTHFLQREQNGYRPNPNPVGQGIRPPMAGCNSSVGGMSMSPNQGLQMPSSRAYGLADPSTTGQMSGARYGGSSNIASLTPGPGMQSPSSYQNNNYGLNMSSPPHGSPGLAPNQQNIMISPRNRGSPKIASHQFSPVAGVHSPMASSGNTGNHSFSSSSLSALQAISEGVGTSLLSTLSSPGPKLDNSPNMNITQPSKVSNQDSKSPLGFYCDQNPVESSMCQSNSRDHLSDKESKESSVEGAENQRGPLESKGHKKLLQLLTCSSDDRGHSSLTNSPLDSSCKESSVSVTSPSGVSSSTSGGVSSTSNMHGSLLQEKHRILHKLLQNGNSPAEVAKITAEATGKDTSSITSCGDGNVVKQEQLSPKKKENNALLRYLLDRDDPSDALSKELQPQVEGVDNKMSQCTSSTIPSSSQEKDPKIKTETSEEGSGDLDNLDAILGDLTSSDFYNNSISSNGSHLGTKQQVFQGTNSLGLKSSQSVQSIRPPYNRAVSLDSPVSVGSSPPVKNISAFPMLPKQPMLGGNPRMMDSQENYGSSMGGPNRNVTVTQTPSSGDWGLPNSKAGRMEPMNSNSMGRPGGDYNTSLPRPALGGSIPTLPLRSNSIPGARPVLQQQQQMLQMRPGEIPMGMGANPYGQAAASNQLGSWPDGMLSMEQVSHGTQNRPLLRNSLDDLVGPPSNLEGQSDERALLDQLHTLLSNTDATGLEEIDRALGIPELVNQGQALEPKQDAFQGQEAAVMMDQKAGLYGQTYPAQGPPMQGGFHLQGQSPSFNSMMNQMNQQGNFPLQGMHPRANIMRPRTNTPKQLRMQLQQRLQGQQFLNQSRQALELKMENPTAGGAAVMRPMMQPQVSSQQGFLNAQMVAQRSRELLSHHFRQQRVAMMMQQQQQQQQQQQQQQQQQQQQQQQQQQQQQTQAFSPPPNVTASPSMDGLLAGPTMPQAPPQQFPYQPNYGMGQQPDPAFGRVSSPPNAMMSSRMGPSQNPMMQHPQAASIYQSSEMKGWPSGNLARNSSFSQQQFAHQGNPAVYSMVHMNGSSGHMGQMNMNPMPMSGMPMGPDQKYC
Active calls of the source: *; · = no result shown. Only some compounds are listed: those with a hit (about 0.9% of all), similar ones and a draw of the others. Cut-off read from the data, not from the text of the source, unless noted: active = TR-FRET ratio above about 2000; inactive = the rest.

SMILES | PPARg SRC2 recr | PPARg SRC-3 ag | SRC3 TRFRET art | PPARg SRC-1 ag | SRC2 TRFRET art | SRC1 TRFRET art | PPARg SRC2 ag | PPARg SRC1 ag | PPARg SRC3 conf
Cn1c(=O)cc(SCC(=O)NCc2cccnc2)c2ccccc21 | 22* | 38* | · | 28* | 1858 | · | 24* | 18 | 17
NNc1nc2c(-c3ccc(F)cc3)nnn2c2ccccc12 | 9 | 6 | 1482 | 24* | 1767 | 1861 | · | · | ·
COc1ccccc1NC(=O)c1ccc(-n2cncn2)nc1 | 0 | -4 | 1488 | -5 | 1534 | 1830 | · | · | ·
Cc1ccccc1S(=O)(=O)Nc1nc2ccccc2nc1N1CCOCC1 | 27* | 34* | · | 26* | 2102* | · | 43* | 37* | 28*
COc1ccc(-c2cn3c(C)c(C(=O)Nc4ccncc4)sc3n2)cc1 | 1 | -15 | · | 1 | 1516 | · | · | · | ·
C=CCn1c(=S)[nH]c2sccc2c1=O | 9 | 0 | 1503 | 7 | 1612 | 1985 | · | · | ·
COc1cccc(OC)c1C(=O)NC(=S)Nc1cc(-c2nc3ccccc3[nH]2)ccc1Cl | 12 | 5 | 2008 | 7 | 1801 | 2075 | · | · | ·
N#CC1=C2SCN(Cc3ccccc3)CN2C(=O)CC1c1cccs1 (configuration not stated) | 23* | 26* | · | 13 | 2063* | · | 23* | 15 | 15
CSCCNC(=O)c1cccc(Cl)c1 | -3 | -4 | 1317 | -6 | 1579 | 1660 | · | · | ·
CCN1C(=O)/C(=C/C=C2/SCCN2C)SC1=S | -2 | 1 | · | 9 | 1470 | · | · | · | ·
O=C(N/N=C/c1ccc([N+](=O)[O-])o1)c1cc(-c2ccc(-c3ccccc3)cc2)nc2ccccc12 | -4 | -3 | 1306 | 7 | 1407 | 1568 | · | · | ·
Cc1c(Nc2scc(-c3ccccc3)[n+]2-c2ccccc2)c(=O)n(-c2ccccc2)n1C | -4 | -5 | 1624 | -2 | 1361 | 1586 | · | · | ·
O=C(CN1C(=O)NC2(CCCCC2)C1=O)NCc1ccc2c(c1)OCO2 | 2 | 2 | 1578 | -4 | 1472 | 1905 | · | · | ·
Cc1ccc(S(=O)(=O)c2nc(-c3cccs3)oc2SCC(N)=O)cc1 | 31* | 16 | · | 12 | 1927 | · | 32* | 32* | 21
CCOC(=O)c1ccc(NC(=O)CCc2nc(-c3ccc(C)cc3)no2)cc1 | 35* | 8 | · | -2 | 2077* | · | · | · | ·
O=C(O)C1Cc2[nH]cnc2C(c2ccccc2O)N1 (configuration not stated) | 4 | -1 | 1532 | 2 | 1483 | 1857 | · | · | ·
CCc1cc2c(=O)c(-c3cnn(-c4ccccc4)c3)c(C(F)(F)F)oc2c(CN(C)C)c1O | 9 | -1 | 1524 | 0 | 1598 | 1681 | · | · | ·
O=Cc1ccc(-c2cc(Cl)ccc2Cl)[nH]1 | -2 | -4 | 1688 | 0 | 1566 | 1862 | · | · | ·
CC(C)CCNC(=O)NC(=O)COC(=O)/C=C/c1cnc2ccccc2n1 | 64* | 1 | · | 10 | 2705* | · | · | · | ·
COC(=O)c1cc(Cl)c(NC(=O)c2cc3ccccc3o2)cc1OC | 50* | 105* | · | 97* | 3198* | · | 59* | 53* | 40*
C=CCOc1cccc(C2C(C(=O)c3ccco3)=C(O)C(=O)N2CCN(CC)CC)c1 (configuration not stated) | 7 | 0 | · | 8 | 1590 | · | · | · | ·
Cn1cccc1C(=O)NC(=O)COC(=O)c1ccccc1Sc1ccccc1C#N | 22* | 29* | · | 24* | 3090* | · | 19 | 19 | 10
Cn1ncc([N+](=O)[O-])c1C(=O)N/N=C/c1ccc(F)cc1 | 8 | 4 | 1850 | 21* | 1691 | 1712 | · | · | ·

Screening data (PubChem)
